Activity calls are given as the source filed them. How the source made its calls: active means hit-call score of the fitted dose curve at least 0.9, where 1 is the maximum; inactive means score below 0.9.
Assays:
Settings in all cases: mRNA level, 48 h; actives raise or lower the signal
[1] = read-out: Glutamate-cysteine ligase catalytic (GCLC), GCLC (gene 2729); experiment: LTEA_HepaRG_GCLC: Life Technologies and Expression Analysis (LTEA) Assay for Glutamate-cysteine ligase catalytic (GCLC) using HepaRG (AID 2283498)
Procedure, shortened: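 Differentiated human HepaRG cells, plated 48 h then switched to serum-free induction medium, were exposed in duplicate for 48 h to 8 half-log concentrations topping at 100 uM in 0.5% DMSO. GCLC mRNA was quantified by qRT-PCR against ACTB, GAPDH and POLR2A.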

[2] = read-out: growth arrest and DNA damage 45 (GADD45G), GADD45G (gene 10912); experiment: LTEA_HepaRG_GADD45G: Life Technologies and Expression Analysis (LTEA) Assay for growth arrest and DNA damage 45 (GADD45G) using HepaRG (AID 2283499)
Procedure, shortened: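 Differentiated human HepaRG cells in serum-free induction medium were exposed for 48 h to 8 half-log concentrations up to 100 uM in 0.5% DMSO, in duplicate. GADD45G mRNA was measured by TaqMan qRT-PCR, normalised to ACTB, GAPDH and POLR2A, and fitted bidirectionally against DMSO.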

[3] = read-out: Glutamate-cysteine ligase regulatory (GCLM), GCLM (gene 2730); experiment: LTEA_HepaRG_GCLM: Life Technologies and Expression Analysis (LTEA) Assay for Glutamate-cysteine ligase regulatory (GCLM) using HepaRG (AID 2283500)
Procedure, shortened: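 Differentiated HepaRG cells exposed 48 h in serum-free induction medium to eight half-log concentrations up to 100 uM (0.5% DMSO). GCLM mRNA by TaqMan qRT-PCR, normalized to ACTB, GAPDH and POLR2A; bidirectional fit versus DMSO.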

[4] = read-out: Glutathione S-transferase M3 (GSTM3), GSTM3 (gene 2947); experiment: LTEA_HepaRG_GSTM3: Life Technologies and Expression Analysis (LTEA) Assay for Glutathione S-transferase M3 (GSTM3) using HepaRG (AID 2283501)
Procedure, shortened: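 Differentiated HepaRG cells in serum-free induction medium were exposed in duplicate for 48 h to 8 half-log concentrations up to 100 uM in 0.5% DMSO. GSTM3 mRNA was measured by TaqMan qRT-PCR, normalized to ACTB/GAPDH/POLR2A, and fitted bidirectionally versus DMSO.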

[5] = read-out: Heat shock 70 kDa protein 1 (HSPA1A), gene 3303; experiment: LTEA_HepaRG_HSPA1A: Life Technologies and Expression Analysis (LTEA) Assay for Heat shock 70 kDa protein 1 (HSPA1A) using HepaRG (AID 2283502)
Procedure, shortened: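 Human HepaRG cells in serum-free induction medium were exposed in duplicate for 48 h to 8 half-log concentrations, highest 100 uM, in 0.5% DMSO. HSPA1A mRNA read by TaqMan qRT-PCR, normalized to ACTB, GAPDH, POLR2A, fitted bidirectionally against DMSO.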

[6] = read-out: Hypoxia-inducible factor 1-alpha (Homo sapiens) (UniProt Q16665); experiment: LTEA_HepaRG_HIF1A: Life Technologies and Expression Analysis (LTEA) Assay for Hypoxia-inducible factor 1 (HIF1A) Trancription factor using HepaRG (AID 2283503)
Procedure, shortened: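 Differentiated HepaRG cells in serum-free induction medium exposed 48 h, in duplicate, to 8-point half-log series from 100 uM in 0.5% DMSO. HIF1A mRNA measured by TaqMan qRT-PCR, normalized to ACTB/GAPDH/POLR2A, fitted bidirectionally versus DMSO.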

[7] = read-out: 3-Hydroxy-3-Methylglutaryl-CoA Synthase 2 (HMGCS2), HMGCS2 (gene 3158); experiment: LTEA_HepaRG_HMGCS2: Life Technologies and Expression Analysis (LTEA) Assay for 3-Hydroxy-3-Methylglutaryl-CoA Synthase 2 (HMGCS2) using HepaRG (AID 2283504)
Procedure: (§1) LTEA_HepaRG is a cell based, multiplexed-readout assay that uses HepaRG, a human liver cell line, with measurements taken at 48 hours after chemical dosing on a 96-well plate.LTEA_HepaRG_HMGCS2 is one of 102 assay component(s) measured in the LTEA HepaRG cell culture assay. It is a marker of Steatosis.Data from the assay component LTEA_HepaRG_HMGCS2 was analyzed into 1 endpoint. This assay endpoint, LTEA_HepaRG_HMGCS2, was analyzed with bidirectional fitting relative to DMSO as the negative control and baseline of activity. Using a type of inducible reporter, measures of mRNA induction for gain or loss-of-signal activity can be used to understand regulation of transcription factor activity. To generalize the intended target to other relatable targets, this assay endpoint is annotated to the lyase intended target family, where the subfamily is HMG-CoA synthase.
(§2) A total of 1060 chemcials from the ToxCast library were tested in eight-point concentration-response experiments. Cell culture and cytotoxicity assays were conducted at Thermo Fisher Scientific's Custom Services facility (Madison, WI). […] Fluidigm's 96.96 Dynamic ArrayTM (Fluidigm, Amsterdam, the Netherlands) technology was used for gene expression analyses by quantitative reverse transcription polymerase chain reaction (qRT-PCR, performed by Quintiles/Expression Analysis, Durham, NC)89. […]

HGF (gene 3082) = experiment: LTEA_HepaRG_HGF: Life Technologies and Expression Analysis (LTEA) Assay for Hepatocyte Growth Facto (HGF) using HepaRG (AID 2283505)
Procedure, shortened: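 Differentiated human HepaRG cells in serum-free induction medium were exposed in duplicate for 48 h to eight concentrations (top 100 uM, half-log steps, 0.5% DMSO). HGF mRNA was quantified by qRT-PCR, normalized to ACTB, GAPDH and POLR2A.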

[8] = read-out: Intercellular Adhesion Molecule 1 (ICAM1), ICAM1 (gene 3383); experiment: LTEA_HepaRG_ICAM1: Life Technologies and Expression Analysis (LTEA) Assay for Intercellular Adhesion Molecule 1 (ICAM1) using HepaRG (AID 2283507)
Procedure: as §1, with “plate.LTEA_HepaRG_ICAM1” for “plate.LTEA_HepaRG_HMGCS2”, “Fibrosis.Data” for “Steatosis.Data”, “LTEA_HepaRG_ICAM1” for “LTEA_HepaRG_HMGCS2”, “LTEA_HepaRG_ICAM1,” for “LTEA_HepaRG_HMGCS2,”, “cell adhesion molecules” for “lyase”, “Immunoglobulin CAM.” for “HMG-CoA synthase.”
as §2

[9] = read-out: Insulin-like growth factor-binding protein 1 (IGFBP1), IGFBP1 (gene 3484); experiment: LTEA_HepaRG_IGFBP1: Life Technologies and Expression Analysis (LTEA) Assay for Insulin-like growth factor-binding protein 1 (IGFBP1) using HepaRG (AID 2283508)
Procedure, shortened: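 Differentiated human HepaRG cells in serum-free induction medium were exposed in duplicate for 48 h to eight concentrations, top 100 uM with half-log dilutions, in 0.5% DMSO. Transcript levels came from qRT-PCR normalised to ACTB, GAPDH and POLR2A, fitted bidirectionally against DMSO.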

Measured: outcome

Chain of Hypoxia-inducible factor 1-alpha (Homo sapiens) (Q16665 whole entry, looked up): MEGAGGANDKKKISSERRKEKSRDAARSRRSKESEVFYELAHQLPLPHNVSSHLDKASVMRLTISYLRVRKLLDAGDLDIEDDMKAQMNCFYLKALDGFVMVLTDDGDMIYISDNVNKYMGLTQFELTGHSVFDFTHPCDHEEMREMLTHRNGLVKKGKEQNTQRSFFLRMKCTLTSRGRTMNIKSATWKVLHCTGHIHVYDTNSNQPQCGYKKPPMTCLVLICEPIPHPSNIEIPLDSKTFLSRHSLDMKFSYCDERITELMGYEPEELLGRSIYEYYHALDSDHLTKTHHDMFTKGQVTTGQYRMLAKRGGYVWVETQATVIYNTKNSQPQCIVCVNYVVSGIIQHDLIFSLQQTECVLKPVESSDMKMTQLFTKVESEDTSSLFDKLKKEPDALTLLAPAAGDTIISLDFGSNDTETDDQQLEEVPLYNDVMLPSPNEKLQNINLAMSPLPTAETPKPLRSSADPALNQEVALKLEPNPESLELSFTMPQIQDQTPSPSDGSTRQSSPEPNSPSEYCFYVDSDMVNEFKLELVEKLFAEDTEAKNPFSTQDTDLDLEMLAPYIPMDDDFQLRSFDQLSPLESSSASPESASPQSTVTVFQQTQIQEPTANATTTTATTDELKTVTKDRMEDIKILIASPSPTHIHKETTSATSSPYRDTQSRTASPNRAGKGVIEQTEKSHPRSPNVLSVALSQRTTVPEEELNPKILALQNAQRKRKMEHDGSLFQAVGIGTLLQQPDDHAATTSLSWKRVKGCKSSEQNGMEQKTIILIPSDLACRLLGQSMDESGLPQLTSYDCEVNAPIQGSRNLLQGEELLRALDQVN

CS(=O)(=O)OCCCCOS(C)(=O)=O
inactive: all assays above

— PubChem BioAssay (EPA / NIEHS)
